Data reported in the supplement of paper PMC3334620.
In all, about 33,000 sequences were measured (“E-score (-0.5 to 0.5)”: median about -0.016, highest 2% from about 0.32 on). The list comes from a sample in which the highest values are over-represented; it also holds similar and randomly drawn sequences.

Biological target: T1, Stp1 (UniProt B3LFK1)
T1 sequence: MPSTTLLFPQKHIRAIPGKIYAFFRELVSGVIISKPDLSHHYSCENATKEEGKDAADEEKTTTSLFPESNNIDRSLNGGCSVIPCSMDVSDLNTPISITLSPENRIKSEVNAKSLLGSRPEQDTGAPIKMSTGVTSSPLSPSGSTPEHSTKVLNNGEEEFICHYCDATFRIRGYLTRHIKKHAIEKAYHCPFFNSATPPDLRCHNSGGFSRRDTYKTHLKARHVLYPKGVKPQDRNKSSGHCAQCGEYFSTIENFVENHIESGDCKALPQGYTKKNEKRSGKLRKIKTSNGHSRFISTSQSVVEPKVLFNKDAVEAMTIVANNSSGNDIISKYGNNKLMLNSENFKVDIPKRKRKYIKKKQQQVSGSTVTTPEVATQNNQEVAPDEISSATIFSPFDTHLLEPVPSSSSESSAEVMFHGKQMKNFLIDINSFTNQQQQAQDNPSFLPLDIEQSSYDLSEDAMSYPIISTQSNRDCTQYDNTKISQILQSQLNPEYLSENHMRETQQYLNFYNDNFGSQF
Assay: PBM E-score (8-mer binding enrichment) (E-score (-0.5 to 0.5)); higher = stronger / more preferred TF binding
Details: protein concentration: 200 nM; construct: GST-full length
Summary of the method: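 Using PURExpress in vitro transcription/translation, GST-tagged yeast transcription factors were made in full-length or DNA-binding-domain form. These were applied at about 100-200 nM to double-stranded universal all-10-mer Agilent arrays, and bound protein was detected with fluorescent anti-GST. Scans were normalised with masliner before the Universal PBM Analysis Suite assigned E-scores to ungapped eight-base words pooled with their reverse complements.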

| Sequence | PBM E-score |
| --- | --- |
| CAAACGGG | 0.175 |
| AGTTCGCC | 0.159 |
| CGCGGCAA | 0.424 |
| CTGTGCGA | -0.0295 |
| TCCGAAAA | -0.159 |
| ACGCGGGA | 0.0444 |
| GCGGCATA | 0.435 |
| GAGTGCGA | -0.046 |
| CAATGCCA | 0.0614 |
| GATTGTCC | -0.0756 |
| CAAGCCCA | -0.0787 |
| CGCGAGGA | -0.0281 |
| CCAAAGAA | 0.068 |
| ACCGTGCA | -0.0437 |
| AGGCTCTA | 0.15 |
| AGGCCGTA | 0.298 |
| CGCGCGCC | 0.403 |
| ATTCTAAG | 0.126 |
| GCTAAAGA | 0.0376 |
| AGCGGCCT | 0.0372 |
| GCCGTCGA | 0.278 |
| ATCCGGAT | -0.0475 |

| Sequence | PBM E-score |
| --- | --- |
| CTCGGCTC | 0.029 |
| CGAGCGGA | 0.114 |
| CAGCGCCA | 0.0346 |
| CTCGCGCC | 0.295 |
| ACGGCATC | 0.48 |
| ACAAGGCA | 0.315 |
| CCGAGGCA | 0.179 |
| CAAGACCC | -0.272 |
| GAGGCGGA | -0.00688 |
| ACGCCGCA | 0.476 |
| TAAGTCGA | -0.123 |
| GCGTACGC | -0.0472 |
| CCGCACCG | 0.288 |
| AGTCAAGA | -0.0455 |
| ACCTTACC | 0.0147 |
| GGGCCTCA | -0.0568 |
| AGGGACAT | 0.0229 |
| GACGCCGC | 0.453 |
| ACGTTAAT | 0.112 |
| ACGAGCCG | 0.336 |
| CGCCATGC | 0.226 |
| TGATTCCA | -0.0134 |

| Sequence | PBM E-score |
| --- | --- |
| CCGCGGAA | 0.183 |
| ATCGAAGA | 0.171 |
| AGAGCCGC | 0.44 |
| GAAATTTC | -0.153 |
| CCTTTTGC | 0.214 |
| CAGCATCC | -0.252 |
| ATAAATGG | 0.0779 |
| AATCTACC | -0.0419 |
| AGAGCTTG | -0.106 |
| AGGCACCT | 0.135 |
| AAAAGGCT | 0.0632 |
| AATCCTTC | -0.128 |
| CGGCGCGA | 0.477 |
| ATAAACAT | 0.222 |
| CCAAGAGC | 0.0254 |
| CACTCTCG | -0.0668 |
| ACGAGGCT | 0.323 |
| CATTCGAC | -0.0891 |
| ACGCGCTG | 0.119 |
| AGTGCCGC | 0.477 |
| CCACCTAG | -0.373 |
| CATGCCGC | 0.427 |

| Sequence | PBM E-score |
| --- | --- |
| ACATTCAC | -0.0143 |
| ACCCATAC | -0.0919 |
| CTGCTTAC | -0.0697 |
| ACTTTTGG | -0.0182 |
| GAGGGGGC | -0.277 |
| ACAGGGCA | 0.244 |
| ACTCACAA | -0.0902 |
| ACCGTAGC | -0.138 |
| GCAGGCGC | 0.148 |
| TTTATAAA | 0.376 |
| ACACACTG | -0.0947 |
| ATGCCGCG | 0.475 |
| ACCCGTAC | 0.0646 |
| CACGAGGA | 0.102 |
| ATTTCAAA | 0.134 |
| ACCGTGTA | 0.0338 |
| GCCACGGC | 0.469 |
| CTTGCCGC | 0.309 |
| CGGCTTCA | 0.368 |
| GAAGCCGA | -0.0348 |
| ACGCGCTC | 0.105 |
